Inconclusive results are not listed. Active and inactive are the calls of the source. Calls follow the shape of the dose curve; as a rule, active = well fitted curve in the direction sought with a large enough effect; inconclusive = small, poorly fitted or top-dose-only effect, or another doubt; inactive = no such curve, though single readings can be large; an effect the other way counts as inactive or inconclusive.
Key:
[1] = test system: Zika virus NS2B-NS3 protease (linked construct); assay: Primary screen NINDS Rhodamine qHTS for Zika virus inhibitors (AID 1347160); also: nearly all actives have a fitted effect of over 55% in size; also: potency is read from the fitted curve at half-maximal effect
Procedure, shortened: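 Each compound, titrated, sat 15 min with 25 nM linked protease before 1.5 microM Rhodamine110 substrate went in. Fluorescence gain over the next 15 min, in pH 8.0 Tris with Tween 20, gave Hill-fitted curves.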

[2] = OV-KATE Cancer Cell Toxicity qHTS against the NCATS CANVASS Library (AID 1347345); also: potency is read from the fitted curve at half-maximal effect; as to activity change, negative = cytotoxicity: % is scaled to controls: 0 for no effect and ±100 for the full control effect
Procedure, shortened: (§1)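 Following a 4 h pre-incubation of 1000 seeded cells, compounds were pinned in an 11-pnt dilution series and left for 72 h; viability then came from CellTiter-Glo.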

[3] = HPAF-II Cancer Cell Toxicity qHTS against the NCATS CANVASS Library (AID 1347346); also: nearly all actives have a fitted effect of over 55% in size; also: potency is read from the fitted curve at half-maximal effect; as to activity change, negative = cytotoxicity: series mostly up to about 38 µM; % is scaled to controls: 0 for no effect and ±100 for the full control effect
Procedure, shortened: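 First, HPAF-II cells are plated (1000 cells/well) and held 4 h at 37 degrees C. Next, compounds are pin-transferred as an 11-point series. After 72 h, CellTiter-Glo is added and luminescence measured.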

[4] = UWB1.289 Cancer Cell Toxicity qHTS against the NCATS CANVASS Library (AID 1347347); also: nearly all actives have a fitted effect of over 60% in size; also: potency is read from the fitted curve at half-maximal effect
Procedure, shortened: as §1

[5] = OV-SAHO Cancer Cell Toxicity qHTS against the NCATS CANVASS Library (AID 1347348); also: nearly all actives have a fitted effect of over 55% in size; also: potency is read from the fitted curve at half-maximal effect
Procedure, shortened: as §1

[6] = Panc-1005 Cancer Cell Toxicity qHTS against the NCATS CANVASS Library (AID 1347349); also: nearly all actives have a fitted effect of over 60% in size; also: potency is read from the fitted curve at half-maximal effect
Procedure, shortened: as §1

[7] = SW1088 Cancer Cell Toxicity qHTS against the NCATS CANVASS Library (AID 1347350); also: nearly all actives have a fitted effect of over 75% in size; also: potency is read from the fitted curve at half-maximal effect
Procedure, shortened: as §1

[8] = COV-362 Cancer Cell Toxicity qHTS against the NCATS CANVASS Library (AID 1347352); also: potency is read from the fitted curve at half-maximal effect
Procedure, shortened: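 First, 1000 cells go into each well and rest for 4 hours. Next, an 11-point dilution range is pinned in. Plates then incubate 72 hours before CellTiter-Glo addition and luminescence reading.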

[9] = HEK293 18hr Apoptosis Induction qHTS against the NCATS CANVASS Library (AID 1347357); also: potency is read from the fitted curve at half-maximal effect; as to caspase activation: 0% is about no effect
Procedure, shortened: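 HEK293 cells (500/well, DMEM + 10% FBS) treated with an 11-point series for 18 h at 37 degrees C. Caspase-3/7 activity read by Caspase-Glo luminescence after 15 min at room temperature.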

[10] = HEK293 24hr Apoptosis Induction qHTS against the NCATS CANVASS Library (AID 1347359); also: potency is read from the fitted curve at half-maximal effect; as to activation: 0% is about no effect
Procedure, shortened: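 HEK293 cells, 500 per well, exposed to an 11-point compound series for 24 hours at 37 degrees C. Caspase 3/7 activity read by Caspase-Glo luminescence (DEVD substrate) after 15 min at room temperature.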

[11] = qHTS for ATAD5 Agonist screened against the NCATS CANVASS Library (AID 1347367);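 also: luciferase reporter driven by ATAD5 which rises upon DNA damage; 0% is about no effect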
Procedure, shortened: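 Luciferase reporter under ATAD5 control, stably integrated in HEK293T cells (2000/well). Compounds (11 points) incubated 16 h at 37C; viability read first by CellTiter-Fluor, then luminescence reporting ATAD5 activation. MMS positive control.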

[12] = MCF7 Cancer Cell Toxicity qHTS against the NCATS CANVASS Library (AID 1347369); also: potency is read from the fitted curve at half-maximal effect
Procedure, shortened: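 MCF7 cells (500/well) were exposed 72 h at 37 °C to compounds in an 11-point series. Viability was read as ATP content by CellTiterGlo luminescence.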

[13] = J3T Cancer Cell Toxicity qHTS against the NCATS CANVASS Library (AID 1347371); also: potency is read from the fitted curve at half-maximal effect;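 as to activity change, negative = cytotoxicity: J3T is a canine glioma cancer cell line seeded at 500 cells per well; series mostly up to about 46 µM; % is scaled to controls: 0 for no effect and ±100 for the full control effect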
Procedure, shortened: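 Luminescence from CellTiterGlo, reporting cellular ATP, serves as the viability measure after 72 hr compound treatment of J3T canine glioma cells seeded at 500 cells/well.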

[14] = molecular target: Nuclear receptor subfamily 1 group I member 3 (Homo sapiens) (UniProt Q14994); assay: qHTS for Constitutive Androstane Receptor (CAR) Agonist screened against the NCATS CANVASS Library (AID 1347373);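 also: every well also contained 1.5 µM PK11195 alongside the test compound; 0% is about no effect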
Procedure, shortened: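 Cells were plated and allowed to attach for 4hr, then dosed with compound in an 11-point series alongside 1.5uM PK11195. After 24hr at 37C, viability was measured fluorometrically and CAR-driven CYP2B6 reporter luminescence was recorded.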

[15] = 10-beta competent E. coli microbial cell viability qHTS against the NCATS CANVASS Library (AID 1347376); also: series mostly up to about 46 µM; 0% is about no effect
Procedure, shortened: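 Bacterial suspension diluted to 0.2 OD was dosed with compounds, 11-point series, then held overnight at 37C. BacTiter-Glo reagent was added, and after 20 min at room temperature ATP-dependent luminescence was measured.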

[16] = Inflammasome Signaling qHTS Counterscreen: IL-1-beta AlphaLISA counterscreen against the NCATS CANVASS Library (AID 1347381);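 also: cell-free check with purified IL-1β in medium and no THP-1 cells; series mostly up to about 57 µM; 0% is about no effect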
Procedure, shortened: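 Purified IL-1-beta (4 pg/well) + compound, 11-pt conc. series; acceptor beads 6 ug/mL + biotin-Ab 0.6 nM final, 1 h RT; SA-donor 24 ug/ml final, 30 min dark RT; read ex 680/em 615.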

[17] = Vero-766 cells viability qHTS against the NCATS CANVASS Library: Counterscreen for Zika virus inhibition assay (AID 1347394); also: nearly all actives have a fitted effect of over 60% in size; also: potency is read from the fitted curve at half-maximal effect
Procedure, shortened: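 Vero 766 cells (1000/well), without Zika virus, were exposed to compounds for 72 h at 37C. Viability was measured by CellTiter Glo luminescence. Media-only wells served as 100% inhibition.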

[18] = Viability qHTS for inhibitors of the SERCaMP assay screened against the NCATS CANVASS Library (AID 1347400); also: nearly all actives have a fitted effect of over 70% in size; also: potency is read from the fitted curve at half-maximal effect; as to activity change, negative = cytotoxicity: series mostly up to about 92 µM; % is scaled to controls: 0 for no effect and ±100 for the full control effect
Procedure, shortened: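 Seed SH-SY5Y-GLuc SERCaMP MJH297 cells at 1000 per well, incubate 4 h, add compounds across an 11-point range, incubate 48 h at 37C, then add CellTiter-Glo and read luminescence.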

[19] = KB-3-1 Cancer Cell Toxicity qHTS against the NCATS CANVASS Library (AID 1347366); also: nearly all actives have a fitted effect of over 75% in size; also: potency is read from the fitted curve at half-maximal effect
Procedure, shortened: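 KB-3-1 cells (500/well) in DMEM with 10% FBS were exposed to compounds for 72 h at 37C. Viability was read by CellTiter-Glo luminescence.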

[20] = qHTS for Inflammasome Signaling Inhibitors: IL-1-beta AlphaLISA screen against the NCATS CANVASS Library (AID 1347379);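 also: human THP-1 cells primed with LPS then triggered with ATP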;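 as to activity change, negative = inhibition: secreted IL-1B measured as AlphaLISA emission at 615 nm; % is scaled to controls: 0 for no effect and ±100 for the full control effect; lower signal means less IL-1B release which is the wanted effect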
Procedure, shortened: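 Secreted IL-1B from human THP-1 cells quantified by AlphaLISA 16 hr after compound addition (final up to 57.5 uM). A 1 hr compound pretreatment preceded inflammasome activation with 250 ng/mL LPS plus 1.25 mM ATP (final).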

Nuclear receptor subfamily 1 group I member 3 (Homo sapiens), sequence (Q14994 whole entry, looked up): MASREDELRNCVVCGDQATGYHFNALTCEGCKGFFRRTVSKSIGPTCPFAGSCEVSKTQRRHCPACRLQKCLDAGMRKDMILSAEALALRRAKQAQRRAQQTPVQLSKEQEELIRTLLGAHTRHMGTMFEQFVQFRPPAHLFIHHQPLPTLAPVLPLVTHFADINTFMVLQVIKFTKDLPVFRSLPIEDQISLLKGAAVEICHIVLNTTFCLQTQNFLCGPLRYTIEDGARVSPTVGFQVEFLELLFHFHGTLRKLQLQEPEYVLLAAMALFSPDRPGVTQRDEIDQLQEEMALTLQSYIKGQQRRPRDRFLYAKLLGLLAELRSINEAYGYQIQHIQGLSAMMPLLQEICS

CC(C)=CCC/C(C)=C/Cc1c(O)c(CC=C(C)C)c(O)c2c(=O)c3cc(O)ccc3oc12
inactive: Potency [9] | Potency [10] | Potency [11] | Potency [13] | outcome [14] | outcome [15] | outcome [16] | Potency [18]
active: Potency [1] 9.84 µM | Potency [2] 2.36 µM | Potency [3] 13.3 µM | Potency [4] 8.38 µM | Potency [5] 10.6 µM | Potency [6] 14.9 µM | Potency [7] 9.43 µM | Potency [8] 18.8 µM | Potency [12] 16.5 µM | Potency [17] 26.3 µM

CO[C@@H]1[C@H](O)[C@@H](C)O[C@@H](OC[C@H]2/C=C/C=C/C(=O)C(C)C[C@H](C)C(O[C@@H]3O[C@H](C)CC4(OC(=O)O[C@@H]4C)C3O)[C@@H](C)/C=C/C(=O)OC2C)[C@@H]1OC (some centres undefined)
active: Potency [1] 49.3 µM
inactive: Potency [2] | Potency [3] | Potency [4] | Potency [5] | Potency [6] | Potency [7] | Potency [8] | Potency [9] | Potency [10] | Potency [19] | Potency [11] | Potency [12] | Potency [13] | outcome [14] | outcome [15] | Potency [20] | outcome [16] | Potency [17] | Potency [18]

COc1ccc([C@@H]2c3cc(OC)c(OC)cc3C(=O)[C@H](C)C2C)cc1OC (some centres undefined)
inactive: Potency [1] | activity change, negative = cytotoxicity [2] -0.626% [at 7.64 µM] | activity change, negative = cytotoxicity [3] 3.84% [at 7.64 µM] | activity change, negative = cytotoxicity [4] 3.43% [at 7.64 µM] | activity change, negative = cytotoxicity [5] -3.3% [at 7.64 µM] | activity change, negative = cytotoxicity [6] 1.86% [at 7.64 µM] | outcome [7] inactive [at 7.64 µM] | activity change, negative = cytotoxicity [8] -1.95% [at 7.64 µM] | caspase activation [9] 3.8% [at 9.19 µM] | activation [10] 3.39% [at 9.19 µM] | activity change, negative = cytotoxicity [19] 8.45% [at 9.19 µM] | activation [11] -0.416% [at 9.19 µM] | activity change, negative = cytotoxicity [12] -14.7% [at 9.17 µM] | outcome [13] inactive [at 9.19 µM] | activation [14] 1.07% [at 9.19 µM] | outcome [20] inactive [at 11.5 µM] | activity change, negative = inhibition [16] -8.6% [at 11.5 µM] | activity change, negative = cytotoxic [17] -18.3% [at 9.19 µM] | activity change, negative = cytotoxicity [18] 9.45% [at 18.4 µM]

C=C1C(=O)C[C@H]2C[C@@H]1[C@]2(C)CCC=C(C)C
active: Potency [1] 17.5 µM
inactive: Potency [2] | Potency [3] | Potency [4] | Potency [5] | Potency [6] | Potency [7] | Potency [8] | Potency [9] | Potency [10] | Potency [19] | Potency [11] | Potency [12] | Potency [13] | outcome [14] | outcome [15] | Potency [20] | outcome [16] | Potency [17] | Potency [18]

C[C@@H]1C[C@H]2C[C@]3(CCCCN3C)[C@@H]3C[C@H]2[C@H](C1)N(C)C3
inactive: Potency [1] | Potency [2] | Potency [3] | Potency [4] | Potency [5] | Potency [6] | Potency [7] | Potency [8] | Potency [9] | Potency [10] | Potency [19] | Potency [11] | Potency [12] | Potency [13] | outcome [14] | outcome [15] | Potency [20] | outcome [16] | Potency [17]

OCc1ccc2ocnc2c1
inactive: Potency [1] | Potency [2] | Potency [3] | Potency [4] | Potency [5] | Potency [6] | Potency [7] | Potency [8] | Potency [9] | Potency [10] | Potency [19] | Potency [11] | Potency [12] | Potency [13] | outcome [14] | outcome [15] | Potency [20] | outcome [16] | Potency [17] | Potency [18]

C[C@@H]1C(=O)[C@]23CC[C@H]1C[C@]21O[C@H]2C(C)(C)C=CC(=O)[C@]23COC1=O
inactive: Potency [1] | Potency [2] | Potency [3] | Potency [4] | Potency [5] | Potency [6] | Potency [7] | Potency [8] | Potency [9] | Potency [10] | Potency [19] | Potency [11] | Potency [12] | Potency [13] | outcome [14] | outcome [15] | Potency [20] | outcome [16] | Potency [17] | Potency [18]

C=CC(=C)CC[C@]1(C)[C@H]2C[C@H](OC(=O)C(C)CC)C=C3[C@H](OC(C)=O)O[C@H](OC(C)=O)[C@@]32[C@H](OC)C[C@@H]1C (some centres undefined)
inactive: Potency [11] | outcome [14] | outcome [15] | outcome [16]
active: Potency [1] 32.1 µM | Potency [2] 2.17 µM | Potency [3] 3.43 µM | Potency [4] 3.44 µM | Potency [5] 2.73 µM | Potency [6] 2.17 µM | Potency [7] 0.769 µM | Potency [8] 4.33 µM | Potency [9] 13.6 µM | Potency [10] 9.59 µM | Potency [19] 6.79 µM | Potency [12] 12.1 µM | Potency [13] 4.81 µM | Potency [20] 7.03 µM | Potency [17] 6.8 µM | Potency [18] 2.21 µM

CC(=O)O[C@@H]1C=C2C(=O)OC[C@]2(O)[C@@]2(C)CCCC(C)(C)[C@H]12
active: Potency [1] 19.6 µM | Potency [2] 5.94 µM | Potency [3] 13.3 µM | Potency [4] 10.6 µM | Potency [5] 5.94 µM | Potency [6] 6.68 µM | Potency [7] 5.3 µM | Potency [8] 8.38 µM | Potency [9] 26.4 µM | Potency [20] 10.9 µM | Potency [17] 16.6 µM | Potency [18] 12 µM
inactive: Potency [11] | outcome [14] | outcome [15] | outcome [16]

COc1ccc(CCCc2cc(O)c(OC)c(O)c2)c(O)c1O
active: Potency [1] 11 µM
inactive: Potency [2] | Potency [3] | Potency [4] | Potency [5] | Potency [6] | Potency [7] | Potency [8] | Potency [9] | Potency [10] | Potency [11] | Potency [12] | Potency [13] | outcome [14] | outcome [15] | Potency [20] | outcome [16] | Potency [17] | Potency [18]

C/C=C1/CC[C@@H]2c3[nH]c4ccccc4c3CCN2C1
inactive: Potency [1] | Potency [2] | Potency [3] | Potency [5] | Potency [7] | Potency [8] | Potency [9] | Potency [10] | Potency [19] | Potency [11] | Potency [12] | Potency [13] | outcome [14] | outcome [15] | Potency [20] | outcome [16] | Potency [17] | Potency [18]
